Assay results taken from the supplement of paper PMC10849652.
Of roughly 7,900 targets only a part is listed; those with a hit were picked by preference. About 0.6% of all pairs of compound and target were hits. Unmarked numbers belong to inactive results.

Chain of UniProt Q13131 (Q13131 whole entry, looked up): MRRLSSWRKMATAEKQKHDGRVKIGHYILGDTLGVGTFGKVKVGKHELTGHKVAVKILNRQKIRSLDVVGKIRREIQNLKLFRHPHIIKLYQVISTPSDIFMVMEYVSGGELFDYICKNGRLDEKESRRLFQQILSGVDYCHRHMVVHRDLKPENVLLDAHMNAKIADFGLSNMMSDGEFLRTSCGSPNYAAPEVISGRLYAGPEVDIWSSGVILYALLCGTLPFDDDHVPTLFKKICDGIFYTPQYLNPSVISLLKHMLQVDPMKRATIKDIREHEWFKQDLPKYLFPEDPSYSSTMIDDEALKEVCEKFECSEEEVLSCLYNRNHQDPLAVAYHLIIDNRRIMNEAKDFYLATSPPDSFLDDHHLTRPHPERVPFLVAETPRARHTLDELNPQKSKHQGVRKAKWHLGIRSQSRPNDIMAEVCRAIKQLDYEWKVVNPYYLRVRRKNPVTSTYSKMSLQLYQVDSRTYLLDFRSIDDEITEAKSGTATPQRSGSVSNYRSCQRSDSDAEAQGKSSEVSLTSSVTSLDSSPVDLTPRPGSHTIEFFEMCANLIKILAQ
Chain of UniProt Q92968 (Q92968 whole entry, looked up): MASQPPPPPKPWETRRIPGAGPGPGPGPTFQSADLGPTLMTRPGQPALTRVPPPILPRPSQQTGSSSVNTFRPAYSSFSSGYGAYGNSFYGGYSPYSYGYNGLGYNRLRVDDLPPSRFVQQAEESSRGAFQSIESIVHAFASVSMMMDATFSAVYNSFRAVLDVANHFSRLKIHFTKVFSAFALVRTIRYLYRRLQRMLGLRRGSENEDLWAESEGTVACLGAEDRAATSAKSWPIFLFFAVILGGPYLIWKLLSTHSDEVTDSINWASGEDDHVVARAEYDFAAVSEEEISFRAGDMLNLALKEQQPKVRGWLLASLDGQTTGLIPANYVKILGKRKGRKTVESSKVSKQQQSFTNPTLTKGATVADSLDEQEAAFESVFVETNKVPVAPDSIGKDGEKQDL
Chain of UniProt Q6GMV3 (Q6GMV3 whole entry, looked up): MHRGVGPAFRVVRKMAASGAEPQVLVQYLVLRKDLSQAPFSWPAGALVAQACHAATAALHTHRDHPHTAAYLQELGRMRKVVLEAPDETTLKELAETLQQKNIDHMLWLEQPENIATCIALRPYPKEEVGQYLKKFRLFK
Chain of UniProt Q13356 (Q13356 whole entry, looked up): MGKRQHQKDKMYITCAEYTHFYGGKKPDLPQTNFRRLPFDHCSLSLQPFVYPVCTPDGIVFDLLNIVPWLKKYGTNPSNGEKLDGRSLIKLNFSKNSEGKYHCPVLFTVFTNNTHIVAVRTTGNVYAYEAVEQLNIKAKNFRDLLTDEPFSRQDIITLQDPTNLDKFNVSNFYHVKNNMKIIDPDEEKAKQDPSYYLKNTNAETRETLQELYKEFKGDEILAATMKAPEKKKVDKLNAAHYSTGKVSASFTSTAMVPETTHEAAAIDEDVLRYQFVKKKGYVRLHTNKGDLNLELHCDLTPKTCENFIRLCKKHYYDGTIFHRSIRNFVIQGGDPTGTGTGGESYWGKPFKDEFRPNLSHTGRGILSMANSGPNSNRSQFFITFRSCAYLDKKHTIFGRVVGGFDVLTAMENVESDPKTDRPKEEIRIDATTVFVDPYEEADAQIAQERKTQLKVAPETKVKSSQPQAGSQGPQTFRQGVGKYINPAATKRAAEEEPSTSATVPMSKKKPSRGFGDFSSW
Chain of UniProt P51665 (P51665 whole entry, looked up): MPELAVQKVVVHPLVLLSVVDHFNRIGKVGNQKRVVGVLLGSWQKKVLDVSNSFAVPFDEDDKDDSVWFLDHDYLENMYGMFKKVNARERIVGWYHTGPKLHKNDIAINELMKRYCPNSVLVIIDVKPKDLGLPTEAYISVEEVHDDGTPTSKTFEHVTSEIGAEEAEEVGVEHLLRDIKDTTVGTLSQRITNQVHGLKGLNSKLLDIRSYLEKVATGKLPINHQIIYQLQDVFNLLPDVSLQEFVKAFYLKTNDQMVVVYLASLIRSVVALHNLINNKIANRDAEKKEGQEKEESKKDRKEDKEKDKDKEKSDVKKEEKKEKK
Chain of UniProt Q13200 (Q13200 whole entry, looked up): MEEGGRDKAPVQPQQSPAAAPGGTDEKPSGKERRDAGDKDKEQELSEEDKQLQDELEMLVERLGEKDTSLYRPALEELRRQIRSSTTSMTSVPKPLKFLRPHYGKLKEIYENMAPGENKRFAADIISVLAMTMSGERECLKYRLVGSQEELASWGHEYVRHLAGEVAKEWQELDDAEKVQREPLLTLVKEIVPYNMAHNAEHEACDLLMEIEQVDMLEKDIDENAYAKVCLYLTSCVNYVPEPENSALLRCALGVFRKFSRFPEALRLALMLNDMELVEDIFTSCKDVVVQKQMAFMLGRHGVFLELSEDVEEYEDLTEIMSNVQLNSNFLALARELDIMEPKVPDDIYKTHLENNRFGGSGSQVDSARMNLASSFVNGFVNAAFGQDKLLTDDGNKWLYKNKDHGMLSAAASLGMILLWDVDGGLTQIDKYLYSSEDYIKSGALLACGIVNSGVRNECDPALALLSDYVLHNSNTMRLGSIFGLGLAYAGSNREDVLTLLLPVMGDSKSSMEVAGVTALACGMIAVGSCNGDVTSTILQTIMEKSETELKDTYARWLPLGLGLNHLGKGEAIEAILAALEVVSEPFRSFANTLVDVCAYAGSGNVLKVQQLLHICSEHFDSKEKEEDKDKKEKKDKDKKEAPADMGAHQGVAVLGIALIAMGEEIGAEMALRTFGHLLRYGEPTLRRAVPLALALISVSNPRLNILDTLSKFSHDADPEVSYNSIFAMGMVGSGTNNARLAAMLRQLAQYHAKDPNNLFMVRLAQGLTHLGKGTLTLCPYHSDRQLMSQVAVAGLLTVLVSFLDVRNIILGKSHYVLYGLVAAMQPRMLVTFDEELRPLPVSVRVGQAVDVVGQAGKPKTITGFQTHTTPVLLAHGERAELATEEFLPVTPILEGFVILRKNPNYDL
Chain of UniProt Q08752 (Q08752 whole entry, looked up): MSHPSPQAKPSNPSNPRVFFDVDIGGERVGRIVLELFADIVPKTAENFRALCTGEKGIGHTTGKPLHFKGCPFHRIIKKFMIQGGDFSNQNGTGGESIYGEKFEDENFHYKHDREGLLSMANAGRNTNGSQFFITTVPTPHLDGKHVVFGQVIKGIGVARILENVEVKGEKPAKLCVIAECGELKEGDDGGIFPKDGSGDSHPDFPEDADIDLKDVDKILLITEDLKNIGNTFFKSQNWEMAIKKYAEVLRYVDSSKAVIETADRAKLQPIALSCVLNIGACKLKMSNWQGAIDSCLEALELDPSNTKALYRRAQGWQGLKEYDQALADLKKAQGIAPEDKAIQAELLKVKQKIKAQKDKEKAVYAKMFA
Chain of UniProt Q969N2 (Q969N2 whole entry, looked up): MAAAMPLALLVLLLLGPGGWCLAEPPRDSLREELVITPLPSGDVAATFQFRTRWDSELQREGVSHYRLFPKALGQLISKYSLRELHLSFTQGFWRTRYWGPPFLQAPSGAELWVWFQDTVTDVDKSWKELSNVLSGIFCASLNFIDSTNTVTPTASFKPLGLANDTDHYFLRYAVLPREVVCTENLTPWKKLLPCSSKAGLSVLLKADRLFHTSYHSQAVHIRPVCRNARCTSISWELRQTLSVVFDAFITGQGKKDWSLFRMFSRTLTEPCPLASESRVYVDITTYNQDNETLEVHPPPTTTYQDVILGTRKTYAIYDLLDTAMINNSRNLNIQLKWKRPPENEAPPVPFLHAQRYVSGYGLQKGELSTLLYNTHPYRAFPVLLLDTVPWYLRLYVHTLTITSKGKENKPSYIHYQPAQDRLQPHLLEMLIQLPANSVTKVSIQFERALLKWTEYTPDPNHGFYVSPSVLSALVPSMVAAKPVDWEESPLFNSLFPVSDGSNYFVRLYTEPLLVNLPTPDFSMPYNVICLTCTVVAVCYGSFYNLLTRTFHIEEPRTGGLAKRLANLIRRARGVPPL
Chain of UniProt Q9Y478 (Q9Y478 whole entry, looked up): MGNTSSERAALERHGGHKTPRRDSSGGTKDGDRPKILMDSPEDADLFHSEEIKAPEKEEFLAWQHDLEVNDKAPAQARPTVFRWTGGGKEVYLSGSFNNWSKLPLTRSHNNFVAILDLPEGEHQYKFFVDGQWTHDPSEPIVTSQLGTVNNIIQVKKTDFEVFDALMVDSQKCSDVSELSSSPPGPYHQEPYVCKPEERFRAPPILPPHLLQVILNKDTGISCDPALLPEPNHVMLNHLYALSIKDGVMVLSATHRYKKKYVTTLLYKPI
Chain of UniProt Q9BRP1 (Q9BRP1 whole entry, looked up): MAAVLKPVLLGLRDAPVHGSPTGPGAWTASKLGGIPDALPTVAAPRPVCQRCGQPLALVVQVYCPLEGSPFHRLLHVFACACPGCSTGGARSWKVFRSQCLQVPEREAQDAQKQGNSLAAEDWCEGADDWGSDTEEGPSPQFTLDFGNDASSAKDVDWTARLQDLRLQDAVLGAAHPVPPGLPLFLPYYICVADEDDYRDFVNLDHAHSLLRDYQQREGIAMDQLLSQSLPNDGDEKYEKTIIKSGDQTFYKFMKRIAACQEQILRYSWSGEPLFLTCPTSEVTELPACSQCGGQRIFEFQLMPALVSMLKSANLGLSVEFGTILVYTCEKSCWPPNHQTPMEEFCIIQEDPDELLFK
Chain of UniProt Q9Y5Y5 (Q9Y5Y5 whole entry, looked up): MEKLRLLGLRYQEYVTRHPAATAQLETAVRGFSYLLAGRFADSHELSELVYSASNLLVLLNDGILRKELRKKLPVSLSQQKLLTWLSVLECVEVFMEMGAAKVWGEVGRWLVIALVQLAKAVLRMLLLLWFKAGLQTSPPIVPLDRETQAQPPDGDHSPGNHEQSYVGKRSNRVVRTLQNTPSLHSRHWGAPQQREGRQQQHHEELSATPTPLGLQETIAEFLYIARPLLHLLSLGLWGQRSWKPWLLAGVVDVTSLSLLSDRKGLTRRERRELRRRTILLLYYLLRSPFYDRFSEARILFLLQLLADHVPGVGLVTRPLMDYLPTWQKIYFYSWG

Each target was assayed with CN1CCC(CNc2ccc3ncc(-c4cccc(OC(F)(F)F)c4)n3n2)CC1 (assay: log2 fold change, soluble protein after heating vs DMSO (PISA); higher = thermal stabilisation; K562 cells, 10 uM, 30 min; active = over 0.2 and 3.5 SD of the protein, either way, in both replicates (recomputed)).
Outline: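 Quantification of soluble protein used TMTpro 16plex LC-MS/MS, with channel sums equalised. Samples were the supernatant after 21,000xg for 90 min of pooled aliquots from K562 cells (2×10^6 cells/mL) treated with 10 μM compound for 30 min, heated for 3 min over 48°C-58°C, and extracted in PBS with 0.5% NP-40 at 4°C. Values, from duplicates, describe thermal stability against control samples on a log2 fold-change scale.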
PEX16 isoform 2 (UniProt Q9Y5Y5) was tested, and the log2 fold change was -0.124. For PIGT (UniProt Q969N2), the log2 fold change was 0.081. With PRKAA1 isoform 2 (UniProt Q13131) the log2 fold change was -0.254 (active). Target PTRHD1 (UniProt Q6GMV3) has a log2 fold change of 0.078. PPIL2 (UniProt Q13356) was tested, and the log2 fold change was -0.022. Work on PEX13 (UniProt Q92968) yielded a log2 fold change of -0.378. For PSMD2 (UniProt Q13200), the log2 fold change was 0.055. PPID (UniProt Q08752) showed a log2 fold change of -0.173. With POLD1 (UniProt P28340) the log2 fold change was -0.171. For PDCD2L (UniProt Q9BRP1), the log2 fold change was -0.073. In the case of PRKAB1 (UniProt Q9Y478), the log2 fold change is reported as -0.155. Target PSMD7 (UniProt P51665) has a log2 fold change of 0.06. PYGL (UniProt P06737) was tested, and the log2 fold change was 0.029.
